Source: the supplement of paper PMC10849652
The full data set covers some 8,800 targets. This sample favours those with a hit. About 0.5% of all pairs of compound and target were hits.

Assays:
Test in all cases: log2 fold change, soluble protein after heating vs DMSO (PISA); higher = thermal stabilisation; K562 lysate, 10 uM; active = over 0.2 and 3.5 SD of the protein, either way, in both replicates (recomputed)
[1] = compound: CCCS(=O)(=O)Nc1ccc(F)c(C(=O)c2c[nH]c3ncc(-c4ccc(Cl)cc4)cc23)c1F [vemurafenib]
Procedure, shortened: (§1)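 Pellets of K562 cells were dounce-homogenised in PBS pH 7.4 with 1 mM MgCl2, and the crude extract was held at 1 mg/mL protein for a 30 min treatment with 10 μM compound. Aliquots were heated for 3 min over 48°C-58°C and pooled before NP-40 was added to 0.5% at 4°C. The supernatant from 21,000xg for 90 min was quantified by TMTpro 16plex LC-MS/MS with channel sums equalised. Values are reported from duplicates as log-two fold change in thermal stability relative to solvent controls.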

[2] = compound: CCCS(=O)(=O)Nc1ccc(F)c(C(=O)c2c[nH]c3ncc(Cl)cc23)c1F
Procedure, shortened: as §1

[3] = compound: CCN(CCCOc1ccc2c(Nc3cc(CC(=O)Nc4cccc(F)c4)[nH]n3)ncnc2c1)CCOP(=O)(O)O [barasertib]
Procedure, shortened: as §1

[4] = compound: CC[C@@H]1C(=O)N(C)c2cnc(Nc3ccc(C(=O)NC4CCN(C)CC4)cc3OC)nc2N1C1CCCC1
Procedure, shortened: as §1

[5] = compound: CC[C@@H]1C(=O)N(C)c2cnc(Nc3ccc(C(=O)N[C@H]4CC[C@H](N5CCN(CC6CC6)CC5)CC4)cc3OC)nc2N1C(C)C [volasertib]
Procedure, shortened: as §1

[6] = compound: CCn1c(C(=O)N(C2CC2)C2CC2)cc2c3c(ncn3C)c(Nc3cc(C)n(C)n3)nc21
Procedure, shortened: as §1

[7] = compound: CCn1cc(-c2ccnc3[nH]c(-c4cccc(CN(C)C)c4)cc23)c(-c2ccc(NC(=O)N(C)C)cc2)n1
Procedure, shortened: as §1

[8] = compound: CN1CCC(CNc2ccc3ncc(-c4cccc(OC(F)(F)F)c4)n3n2)CC1
Procedure, shortened: as §1

[9] = compound: CN1CCN(CCOc2cc(OC3CCOCC3)c3c(Nc4c(Cl)ccc5c4OCO5)ncnc3c2)CC1 [saracatinib]
Procedure, shortened: as §1

[10] = compound: CN1CCN(c2nc(C3=C(c4c[nH]c5ccccc45)C(=O)NC3=O)c3ccccc3n2)CC1 [sotrastaurin]
Procedure, shortened: as §1

Measured: log2 fold change

KIF21A isoform 5 (UniProt Q7Z4S6)
inactive: [1] 0.03 | [2] 0.041 | [3] 0.005 | [4] -0.038 | [5] -0.026 | [6] -0.025 | [7] 0.165 | [8] -0.101 | [9] 0.037 | [10] 0.017

MACO1 (UniProt Q8N5G2)
inactive: [1] -0.114 | [2] -0.003 | [3] -0.063 | [5] -0.009 | [6] 0.025 | [7] 0.113 | [8] -0.037 | [9] 0.064 | [10] -0.01
active: [4] 0.296

MAP3K4 (UniProt Q9Y6R4)
inactive: [1] 0.006 | [2] 0.007 | [3] 0.107 | [4] 0.145 | [5] 0.167 | [6] 0.012 | [7] 0.047 | [8] 0.015 | [9] 0.005 | [10] -0.014

LYSMD3 (UniProt Q7Z3D4)
inactive: [1] 0.025 | [2] -0.05 | [3] -0.003 | [4] 0.074 | [5] 0.056 | [6] -0.013 | [7] -0.094 | [8] 0.235 | [9] 0.056 | [10] 0.002

MAP2K7 isoform 4 (UniProt O14733)
Sequence of UniProt O14733 (O14733 whole entry, looked up): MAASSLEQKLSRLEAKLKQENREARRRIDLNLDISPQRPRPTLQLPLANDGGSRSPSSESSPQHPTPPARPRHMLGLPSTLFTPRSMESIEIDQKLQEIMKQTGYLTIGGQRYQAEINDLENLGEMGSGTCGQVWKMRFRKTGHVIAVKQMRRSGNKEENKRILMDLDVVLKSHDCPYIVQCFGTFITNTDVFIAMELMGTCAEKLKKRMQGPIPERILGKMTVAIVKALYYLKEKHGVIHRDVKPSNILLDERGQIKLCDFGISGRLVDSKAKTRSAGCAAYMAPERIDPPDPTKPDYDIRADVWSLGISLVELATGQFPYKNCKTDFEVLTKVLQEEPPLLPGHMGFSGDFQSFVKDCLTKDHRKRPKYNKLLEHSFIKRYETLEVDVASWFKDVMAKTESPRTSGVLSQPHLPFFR
inactive: [1] 0.073 | [2] 0.087 | [3] -0.02 | [4] 0.016 | [5] -0.04 | [6] 0.042 | [7] 0.004 | [8] -0.02 | [9] 0.032 | [10] 0.02

MARK2 (UniProt E9PC69)
inactive: [1] 0.015 | [2] -0.005 | [3] 0.027 | [4] 0 | [5] 0.028 | [6] -0.015 | [7] -0.013 | [8] -0.22 | [9] 0.021 | [10] -0.026

MON2 isoform 5 (UniProt Q7Z3U7)
inactive: [1] -0.015 | [2] 0.025 | [3] 0.008 | [4] -0.029 | [5] -0.04 | [6] 0.019 | [7] -0.07 | [8] 0.062 | [9] -0.006 | [10] -0.003

LIG3 (UniProt P49916)
inactive: [1] -0.029 | [2] -0.003 | [3] 0.019 | [4] -0.127 | [5] -0.028 | [6] 0.031 | [7] -0.033 | [8] -0.011 | [9] 0.018 | [10] 0.009

MAPK9 (UniProt P45984)
inactive: [1] -0.016 | [2] -0.002 | [3] -0.025 | [4] -0.063 | [5] 0.006 | [6] -0.007 | [7] 0.084 | [8] -0.15 | [9] 0.002 | [10] -0.031

MMS19 isoform 8 (UniProt Q96T76)
inactive: [1] 0.064 | [2] 0.006 | [3] 0.029 | [4] -0.061 | [5] -0.114 | [6] 0.002 | [7] -0.005 | [8] -0.051 | [9] 0 | [10] 0.026

LUC7L (UniProt Q9NQ29)
inactive: [1] 0.019 | [2] -0.014 | [3] 0.024 | [4] -0.072 | [5] 0.028 | [6] -0.004 | [7] 0.172 | [8] -0.008 | [9] -0.013 | [10] -0.068

MAP2K1 (UniProt Q02750)
Sequence of UniProt Q02750 (Q02750 whole entry, looked up): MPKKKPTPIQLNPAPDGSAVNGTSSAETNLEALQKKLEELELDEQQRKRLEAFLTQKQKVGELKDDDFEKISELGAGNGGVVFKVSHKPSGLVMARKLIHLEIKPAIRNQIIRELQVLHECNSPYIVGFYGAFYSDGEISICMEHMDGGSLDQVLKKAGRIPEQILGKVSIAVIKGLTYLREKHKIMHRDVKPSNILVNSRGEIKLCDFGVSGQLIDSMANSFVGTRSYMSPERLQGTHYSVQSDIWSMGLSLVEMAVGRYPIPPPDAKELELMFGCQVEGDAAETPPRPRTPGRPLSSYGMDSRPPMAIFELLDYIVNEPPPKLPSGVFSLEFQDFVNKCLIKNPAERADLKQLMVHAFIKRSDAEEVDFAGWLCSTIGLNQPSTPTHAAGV
inactive: [1] 0.056 | [2] 0.194 | [3] 0.022 | [4] -0.043 | [5] -0.051 | [6] -0.057 | [7] 0.281 | [8] -0.041 | [9] 0.032 | [10] 0.015

LLGL1 (UniProt Q15334)
inactive: [1] 0.06 | [2] -0.052 | [3] -0.014 | [4] -0.057 | [5] 0.02 | [6] -0.038 | [7] 0.033 | [8] -0.008 | [9] -0.097 | [10] 0.168

MAPKAPK2 (UniProt P49137)
Sequence of UniProt P49137 (P49137 whole entry, looked up): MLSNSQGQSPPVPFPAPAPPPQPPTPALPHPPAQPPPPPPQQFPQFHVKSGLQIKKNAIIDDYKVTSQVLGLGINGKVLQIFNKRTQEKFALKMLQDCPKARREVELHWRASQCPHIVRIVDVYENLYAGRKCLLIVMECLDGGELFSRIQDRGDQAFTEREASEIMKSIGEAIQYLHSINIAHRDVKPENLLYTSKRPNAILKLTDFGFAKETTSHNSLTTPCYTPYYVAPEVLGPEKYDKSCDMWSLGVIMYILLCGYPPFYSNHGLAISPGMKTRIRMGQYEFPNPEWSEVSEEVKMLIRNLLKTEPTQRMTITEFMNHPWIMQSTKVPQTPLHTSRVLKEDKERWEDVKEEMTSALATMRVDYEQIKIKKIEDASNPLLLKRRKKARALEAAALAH
inactive: [1] 0.011 | [2] -0.043 | [3] 0 | [4] -0.015 | [5] -0.032 | [6] 0.009 | [7] -0.032 | [8] 0.002 | [9] -0.037 | [10] -0.015

LTN1 isoform 3 (UniProt O94822)
inactive: [1] 0.005 | [2] 0.022 | [3] 0.034 | [4] -0.06 | [5] -0.041 | [6] -0.004 | [7] 0.035 | [8] -0.106 | [9] 0.04 | [10] 0.03

MIF (UniProt P14174)
inactive: [1] 0.025 | [2] -0.047 | [3] -0.02 | [4] 0 | [5] -0.025 | [6] 0.021 | [7] -0.274 | [8] 0.084 | [9] 0.002 | [10] 0.002

KIF14 (UniProt Q15058)
inactive: [1] 0.027 | [2] 0.021 | [3] 0.143 | [4] 0.052 | [5] -0.071 | [6] -0.005 | [7] -0.046 | [8] 0.05 | [9] 0.016 | [10] 0.01

MAST4 (UniProt O15021)
Sequence of UniProt O15021 (O15021 whole entry, looked up): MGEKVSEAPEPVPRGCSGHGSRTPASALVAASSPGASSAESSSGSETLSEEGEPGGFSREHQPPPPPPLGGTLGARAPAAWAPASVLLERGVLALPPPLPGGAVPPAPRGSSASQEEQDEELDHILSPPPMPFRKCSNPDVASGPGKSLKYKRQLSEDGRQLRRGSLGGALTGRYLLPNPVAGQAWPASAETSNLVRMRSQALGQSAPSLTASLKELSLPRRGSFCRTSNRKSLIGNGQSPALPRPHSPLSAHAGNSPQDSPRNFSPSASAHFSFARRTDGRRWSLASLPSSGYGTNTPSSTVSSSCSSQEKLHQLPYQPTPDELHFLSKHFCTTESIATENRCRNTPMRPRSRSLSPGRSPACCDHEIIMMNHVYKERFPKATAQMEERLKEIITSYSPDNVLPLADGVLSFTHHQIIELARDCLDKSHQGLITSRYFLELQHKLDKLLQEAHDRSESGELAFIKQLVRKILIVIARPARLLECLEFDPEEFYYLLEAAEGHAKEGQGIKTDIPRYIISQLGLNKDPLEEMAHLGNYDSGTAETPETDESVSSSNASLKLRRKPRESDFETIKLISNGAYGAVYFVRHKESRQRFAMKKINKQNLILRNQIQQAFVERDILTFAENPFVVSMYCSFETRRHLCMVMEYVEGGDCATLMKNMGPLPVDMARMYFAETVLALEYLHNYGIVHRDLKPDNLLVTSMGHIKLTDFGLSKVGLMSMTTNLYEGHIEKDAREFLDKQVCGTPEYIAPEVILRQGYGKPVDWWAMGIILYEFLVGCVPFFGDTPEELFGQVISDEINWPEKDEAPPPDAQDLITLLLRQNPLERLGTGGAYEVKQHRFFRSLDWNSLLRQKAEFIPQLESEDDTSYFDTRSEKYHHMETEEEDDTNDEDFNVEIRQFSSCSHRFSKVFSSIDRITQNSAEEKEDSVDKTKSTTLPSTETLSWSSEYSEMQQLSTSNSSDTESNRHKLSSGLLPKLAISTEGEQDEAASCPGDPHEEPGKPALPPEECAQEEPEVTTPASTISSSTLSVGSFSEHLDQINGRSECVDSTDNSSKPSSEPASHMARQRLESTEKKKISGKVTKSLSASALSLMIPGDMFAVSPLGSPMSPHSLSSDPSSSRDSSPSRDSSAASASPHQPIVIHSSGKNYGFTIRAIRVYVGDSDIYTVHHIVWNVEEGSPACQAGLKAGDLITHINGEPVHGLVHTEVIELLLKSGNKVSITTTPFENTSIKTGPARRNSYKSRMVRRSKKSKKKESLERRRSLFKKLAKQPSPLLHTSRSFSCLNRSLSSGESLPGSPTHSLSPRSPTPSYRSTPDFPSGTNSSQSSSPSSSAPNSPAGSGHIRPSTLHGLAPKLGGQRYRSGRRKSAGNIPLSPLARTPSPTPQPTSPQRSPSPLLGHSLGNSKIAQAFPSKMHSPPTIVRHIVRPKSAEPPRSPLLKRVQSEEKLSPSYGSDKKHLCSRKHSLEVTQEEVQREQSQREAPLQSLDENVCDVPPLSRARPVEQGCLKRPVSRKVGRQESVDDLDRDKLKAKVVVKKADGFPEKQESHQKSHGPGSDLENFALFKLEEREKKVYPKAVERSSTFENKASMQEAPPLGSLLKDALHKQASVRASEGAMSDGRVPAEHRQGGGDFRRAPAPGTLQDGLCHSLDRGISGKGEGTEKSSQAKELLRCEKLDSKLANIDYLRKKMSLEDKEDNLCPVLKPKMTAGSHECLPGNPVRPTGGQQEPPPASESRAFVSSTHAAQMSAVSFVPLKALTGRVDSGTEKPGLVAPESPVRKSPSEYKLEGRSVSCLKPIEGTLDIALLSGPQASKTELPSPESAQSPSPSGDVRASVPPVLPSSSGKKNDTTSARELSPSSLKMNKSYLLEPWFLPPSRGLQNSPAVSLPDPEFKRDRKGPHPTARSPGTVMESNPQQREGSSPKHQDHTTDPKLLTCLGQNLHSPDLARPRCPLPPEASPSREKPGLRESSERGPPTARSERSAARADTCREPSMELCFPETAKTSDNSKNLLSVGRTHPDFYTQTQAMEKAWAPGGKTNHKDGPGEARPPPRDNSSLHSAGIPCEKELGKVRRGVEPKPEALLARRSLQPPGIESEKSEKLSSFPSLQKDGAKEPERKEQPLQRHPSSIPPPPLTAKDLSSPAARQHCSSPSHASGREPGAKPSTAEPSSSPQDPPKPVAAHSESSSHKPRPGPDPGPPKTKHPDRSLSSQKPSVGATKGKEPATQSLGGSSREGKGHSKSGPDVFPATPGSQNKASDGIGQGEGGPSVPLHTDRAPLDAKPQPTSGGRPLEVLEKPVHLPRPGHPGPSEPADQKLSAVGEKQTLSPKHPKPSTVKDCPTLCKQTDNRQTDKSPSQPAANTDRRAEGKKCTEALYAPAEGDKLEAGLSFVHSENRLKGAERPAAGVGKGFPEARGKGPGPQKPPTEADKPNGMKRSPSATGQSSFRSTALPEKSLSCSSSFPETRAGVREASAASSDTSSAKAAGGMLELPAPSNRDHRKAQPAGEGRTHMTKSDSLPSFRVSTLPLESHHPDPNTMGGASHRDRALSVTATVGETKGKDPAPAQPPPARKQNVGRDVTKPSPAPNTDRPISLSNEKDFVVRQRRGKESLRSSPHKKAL
inactive: [1] -0.085 | [2] -0.049 | [3] 0.051 | [4] -0.126 | [5] -0.017 | [6] 0.121 | [7] -0.204 | [8] 0.059 | [9] -0.001 | [10] -0.015

MINK1 (UniProt Q8N4C8)
inactive: [1] -0.096 | [2] -0.107 | [3] -0.017 | [4] -0.012 | [5] 0.022 | [6] 0.076 | [7] -0.033 | [8] -0.09 | [9] 0.007 | [10] 0.079

LIG4 (UniProt P49917)
inactive: [1] 0.041 | [2] -0.034 | [3] -0.04 | [4] -0.087 | [5] -0.182 | [6] -0.027 | [7] -0.105 | [8] 0.018 | [9] 0.027 | [10] 0.048

KIF2A isoform 4 (UniProt O00139)
Sequence of UniProt O00139 (O00139 whole entry, looked up): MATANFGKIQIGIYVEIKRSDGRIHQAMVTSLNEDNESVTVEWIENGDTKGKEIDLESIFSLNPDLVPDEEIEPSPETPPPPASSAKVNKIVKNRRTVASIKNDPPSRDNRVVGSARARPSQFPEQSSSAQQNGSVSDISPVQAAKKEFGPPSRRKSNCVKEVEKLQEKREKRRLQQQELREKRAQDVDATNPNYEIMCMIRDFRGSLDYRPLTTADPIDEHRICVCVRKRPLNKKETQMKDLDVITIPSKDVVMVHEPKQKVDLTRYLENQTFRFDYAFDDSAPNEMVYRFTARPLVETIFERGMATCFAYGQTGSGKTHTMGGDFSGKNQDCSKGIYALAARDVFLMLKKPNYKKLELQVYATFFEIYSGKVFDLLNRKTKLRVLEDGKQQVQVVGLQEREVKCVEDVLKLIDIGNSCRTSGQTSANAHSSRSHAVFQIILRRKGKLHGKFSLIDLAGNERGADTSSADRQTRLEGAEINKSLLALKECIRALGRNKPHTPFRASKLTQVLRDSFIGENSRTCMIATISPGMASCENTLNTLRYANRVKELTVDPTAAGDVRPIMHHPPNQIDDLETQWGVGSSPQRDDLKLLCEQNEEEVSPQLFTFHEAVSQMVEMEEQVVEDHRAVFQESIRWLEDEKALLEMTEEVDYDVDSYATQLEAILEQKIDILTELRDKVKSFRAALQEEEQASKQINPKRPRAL
inactive: [1] -0.006 | [2] 0 | [3] -0.014 | [4] -0.117 | [5] -0.032 | [6] 0.042 | [7] -0.013 | [8] 0.009 | [9] 0.021 | [10] 0.023

MAP11 (UniProt Q8WVR3)
inactive: [1] -0.032 | [2] 0.044 | [3] 0.07 | [4] 0.129 | [5] -0.079 | [6] 0.086 | [7] 0.049 | [8] 0.06 | [9] 0.033 | [10] -0.039

LAS1L (UniProt Q9Y4W2)
inactive: [1] -0.027 | [2] 0.007 | [3] -0.003 | [4] -0.051 | [5] -0.069 | [6] 0.009 | [7] -0.055 | [8] 0.099 | [9] -0.031 | [10] 0.049

LRWD1 (UniProt Q9UFC0)
inactive: [1] 0.009 | [2] -0.013 | [3] -0.021 | [4] -0.016 | [5] -0.017 | [6] 0.023 | [7] -0.003 | [8] 0.036 | [9] 0.025 | [10] 0.03

LYAR (UniProt Q9NX58)
inactive: [1] 0.011 | [2] 0.005 | [3] -0.024 | [4] 0.005 | [5] 0.003 | [6] -0.027 | [8] -0.128 | [9] 0.028 | [10] -0.039
active: [7] 0.312

KLC1 isoform 6 (UniProt Q07866)
inactive: [1] 0.003 | [2] 0.004 | [3] -0.002 | [4] 0.012 | [5] -0.04 | [6] 0 | [7] 0.019 | [8] -0.063 | [9] 0.015 | [10] -0.011

MICB, A0A140T979
inactive: [1] -0.054 | [2] 0.098 | [3] 0.039 | [4] 0.223 | [5] -0.072 | [6] -0.084 | [7] -0.05 | [8] 0.066 | [9] 0.019 | [10] 0.096

MARK3 (UniProt P27448)
inactive: [1] -0.003 | [2] 0.036 | [3] -0.001 | [4] 0.038 | [5] 0.042 | [6] 0.005 | [7] -0.114 | [8] -0.237 | [9] -0.015 | [10] -0.228

LYRM4 (UniProt Q9HD34)
Sequence of UniProt Q9HD34 (Q9HD34 whole entry, looked up): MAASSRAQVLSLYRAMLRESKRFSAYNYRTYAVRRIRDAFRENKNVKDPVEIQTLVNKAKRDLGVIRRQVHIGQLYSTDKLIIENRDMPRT
inactive: [1] 0.026 | [2] 0.015 | [3] -0.04 | [4] -0.051 | [5] 0.021 | [6] 0.03 | [8] -0.035 | [9] 0.007 | [10] -0.05
active: [7] 0.715

MACROD1 (UniProt Q9BQ69)
Sequence of UniProt Q9BQ69 (Q9BQ69 whole entry, looked up): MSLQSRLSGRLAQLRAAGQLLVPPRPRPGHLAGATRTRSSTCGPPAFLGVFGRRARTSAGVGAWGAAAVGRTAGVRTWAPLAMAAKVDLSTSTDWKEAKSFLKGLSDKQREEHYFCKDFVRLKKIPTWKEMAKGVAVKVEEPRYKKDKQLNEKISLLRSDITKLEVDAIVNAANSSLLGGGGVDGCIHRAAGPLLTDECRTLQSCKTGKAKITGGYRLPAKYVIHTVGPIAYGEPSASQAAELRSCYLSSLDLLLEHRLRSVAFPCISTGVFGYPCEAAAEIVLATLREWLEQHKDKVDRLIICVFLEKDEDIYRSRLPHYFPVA
inactive: [1] 0.016 | [2] 0.043 | [3] -0.002 | [4] 0.033 | [5] -0.015 | [6] -0.012 | [7] -0.043 | [8] -0.014 | [9] 0.008 | [10] 0.002
